Results as given in PubChem BioAssay (NCI).
About 83,000 compounds went through this panel and 20% of them were active in at least one assay; those are over-represented in the sample as a whole.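 For each line, cells grew in 96-well plates with the test compound present at a single concentration for 48 hours.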 Active and inactive are the calls of the source. Rule for the calls: active = growth percent below 10; inactive = the rest.

Tested on: UACC-257 melanoma
Test: NCI-60 one-dose screen, 48 h (100 = growth as untreated, 0 = no growth, -100 = all killed)
Conditions: 10 µM unless noted

Row | SMILES | growth
1 | Cc1cc(N(CCCNc2ccnc3cc(Cl)ccc23)Cc2ccccn2)nc(N2CCOCC2)n1 | 101% (inactive)
2 | C=C(CNCCc1ccc(O)cc1)[C@@H]1CC[C@]2(COC3CCCCO3)CC[C@]3(C)[C@H](CC[C@@H]4[C@@]5(C)CCC(N)C(C)(C)[C@@H]5CC[C@]43C)[C@@H]12 (stereo partly specified) | -80.7% (active)
3 | Clc1ccc2c(NCCCN3CCN(c4nc(-n5ccnc5)nc5ccccc45)CC3)ccnc2c1 | 87.1% (inactive)
4 | Cn1c(NCCc2ccc(O)c(O)c2)nc2c1c(=O)n(Cc1ccc(Cl)cc1)c(=O)n2C | 117% (inactive)
5 | CCN(CC)N=Nc1nn(C(=O)Nc2ccc(Cc3ccccc3)cc2)c2ccc(Cl)cc12 | 55.5% (inactive)
6 | COC(=O)c1ccc2oc(NC(=O)c3ccc(N4CCOCC4)c([N+](=O)[O-])c3)nc2c1 | 97.9% (inactive)
